Inconclusive results are not listed. Where a call stands in place of a potency, no number is given. Calls of active or inactive are those of the source. Calls come from the whole dose curve; as a rule, active = well fitted inhibition curve with a large enough effect in the signal ratio in the repeat runs, with a control signal flat; inconclusive = weak or mixed curves, or effect the other way; inactive = flat fitted curve, though single readings scatter; the % refers to the signal ratio.
Biological target: D(2) dopamine receptor (Homo sapiens) (UniProt P14416)
Assay: Dopamine D2 receptor (DRD2) small molecule antagonists, cell-based qHTS assay (AID 1963595)
Settings: HEK293-DRD2 cAMP HTRF antagonist mode; series mostly up to 92.4 µM
Description: National Center for Advancing Translational Sciences [NCATS]
Division of Preclinical Innovation [DPI]
U.S. Environmental Protection Agency [EPA]
National Institutes of Environmental Health Sciences [NIEHS]
National Toxicology Program [NTP]
U.S. Food and Drug Administration [FDA]
DRD2 is the D2 subtype of the dopamine receptor, which is coupled to Gi subtype of G protein-coupled receptor. This G protein-coupled receptor inhibits adenylyl cyclase activity. The DRD2-HEK293 cell line stably expressing D2 dopamine receptor can be used for screening agonists and antagonists of interactions between D2 and its ligands. The Hek293-DRD2 cAMP assay is based on HTRF technology. It measures changes of cAMP accumulation in response to Gi coupled GPCR activation or inhibition.
Tox21 Assay Protocol Summary:
DRD2-Hek293 cells were dispensed at 600 cells/3uL/well in 1536-well white plates using a Multidrop Dispenser. After the assay plates were incubated at a 37 C/5% CO2 incubator for 24 h, 1 uL of Ro20-1724 at final concentration of 0.1 mM was transferred to the assay plate by a Flying Reagent Dispenser. Following Ro20-1724 addition, 23 nL of compound dissolved in DMSO, positive controls or DMSO only was added to the assay plates via Wako pintool station. The assay plates were incubated at room temperature for 10 min. Next, 1 uL of mixture of NKH477 (final concentration at 200 nM) and quinpirole (final concentration at 12 nM) was added into the plates. After the assay plates were incubated at room temperature for an additional 30 min, 2.5 ul/well of cAMP-d2 and 2.5 ul/well of anti-cAMP-cryptate were added respectively into the assay plates using a Flying Reagent Dispenser. The plates were incubated at room temperature for 1 h. The fluorescence intensity in the plates was measured at 340 nm excitation and 665 & 620 nm emission by an Envision plate reader.

Chain of D(2) dopamine receptor (Homo sapiens) (P14416 whole entry, looked up): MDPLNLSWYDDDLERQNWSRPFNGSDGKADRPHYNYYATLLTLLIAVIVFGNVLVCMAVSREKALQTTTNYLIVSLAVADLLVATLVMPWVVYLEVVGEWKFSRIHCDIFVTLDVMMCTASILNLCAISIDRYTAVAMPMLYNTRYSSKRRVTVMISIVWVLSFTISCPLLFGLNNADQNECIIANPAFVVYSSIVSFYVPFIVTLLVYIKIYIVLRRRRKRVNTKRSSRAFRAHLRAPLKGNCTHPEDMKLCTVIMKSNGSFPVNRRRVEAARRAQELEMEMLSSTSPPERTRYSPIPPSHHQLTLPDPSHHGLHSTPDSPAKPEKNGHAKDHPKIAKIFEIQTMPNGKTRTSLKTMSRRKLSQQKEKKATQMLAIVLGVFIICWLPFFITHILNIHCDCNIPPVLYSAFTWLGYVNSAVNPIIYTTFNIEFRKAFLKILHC

Row | Compound | Potency
1 | N#Cc1c(-c2ccc(Cl)cc2)[nH]c(C(F)(F)F)c1Br | inactive
2 | NC1=NC(=O)C(c2ccccc2)O1 (stereo not given) | inactive
3 | CC1(C)C(/C=C(\Cl)C(F)(F)F)C1C(=O)OC(C#N)c1cccc(Oc2ccccc2)c1 (stereo not given) | inactive
4 | O=C(NC(=O)c1c(F)cccc1F)Nc1ccc(OC(F)(F)C(F)OC(F)(F)F)c(Cl)c1 (stereo not given) | inactive
5 | CNC(C)Cc1ccc2c(c1)OCO2 (stereo not given) | inactive
6 | ClC1=C(Cl)[C@]2(Cl)[C@H]3[C@H]([C@@H]4C=C[C@H]3C4)[C@@]1(Cl)C2(Cl)Cl | inactive
7 | O=CC(Br)(Br)Br | inactive
8 | ClSC(Cl)(Cl)Cl | inactive
9 | CC(C)CP(=S)(S)CC(C)C | inactive
10 | CCCCc1c(C)nc(NCC)nc1OS(=O)(=O)N(C)C | inactive
11 | CN1CC[C@]23c4c5ccc(O)c4O[C@H]2[C@@H](O)C=C[C@H]3[C@H]1C5 | inactive
12 | CCCN(CCC)CCc1c[nH]c2ccccc12 | inactive
13 | CC(=O)[O-].CC(=O)[O-].[Co+2] | inactive
14 | CC(C)N(CCC(C(N)=O)(c1ccccc1)c1ccccn1)C(C)C (stereo not given) | inactive
15 | O=NN(CCO)CCO | inactive
16 | CCC1(c2ccccc2)C(=O)NC(=O)NC1=O | inactive
17 | Nc1ccc([N+](=O)[O-])cc1Cl | inactive
18 | CC1CCCCC1NC(=O)Nc1ccccc1 (stereo not given) | inactive
19 | COP(=S)(OC)Oc1ccc([N+](=O)[O-])cc1Cl | inactive
20 | CC(C)C(=O)Cl | inactive

Row | Compound | Potency
21 | CCOP(=O)(Sc1ccccc1)Sc1ccccc1 | inactive
22 | O=C(N/N=C/c1ccc([N+](=O)[O-])o1)c1cc([N+](=O)[O-])cc([N+](=O)[O-])c1O | inactive
23 | N#Cc1c(Cl)cccc1Cl | inactive
24 | C=CC(=O)OCC | inactive
25 | N#C/C=C/C#N | inactive
26 | C=CCN1CC[C@]23c4c5ccc(O)c4O[C@H]2C(=O)CC[C@@]3(O)[C@H]1C5 | inactive
27 | COc1ccc(/C(=C/C(=O)N2CCOCC2)c2ccc(Cl)cc2)cc1OC | inactive
28 | CC(Cl)(Cl)Cl | inactive
29 | CC1(C)CON(Cc2ccccc2Cl)C1=O | inactive
30 | Oc1ccc2ccc3cccc4ccc1c2c34 | inactive
31 | Cc1cc(OC(=O)N(C)C)nn1C(=O)N(C)C | inactive
32 | Clc1ccc2ccccc2c1 | inactive
33 | CCN(CC)c1c([N+](=O)[O-])cc(C(F)(F)F)c(N)c1[N+](=O)[O-] | inactive
34 | CCOc1ccc(C(C)(C)COCc2cccc(Oc3ccccc3)c2)cc1 | inactive
35 | N#CN | inactive
36 | Nc1ccc2c(c1)Cc1ccccc1-2 | inactive
37 | CC(=O)c1cc2c(cc1C)C(C)(C)C(C)CC2(C)C (stereo not given) | inactive
38 | N#C/C(N)=C(/N)C#N | inactive
39 | COP(=S)(Oc1cc(Cl)c(Br)cc1Cl)c1ccccc1 (stereo not given) | inactive
40 | CCC1CCC(=O)O1 (stereo not given) | inactive
